± gives the standard deviation.
Tests used:
Settings in all cases: modulator concentration 10 µM
[1] = tested on: RAW-Dual (murine macrophage reporter line); test: NF-kB reporter (SEAP) activity fold change vs agonist alone; higher = enhanced NF-kB activity
Procedure, shortened: (§1)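 RAW-Dual murine macrophage reporter cells were plated at 50 000 per well in 384-well plates, pin-transferred compound to 10 μM final, and pre-incubated for 1 hour at 37 °C before a PRR agonist was added and the cells incubated overnight. NF-κB activity was read from supernatant SEAP with QUANTI-Blue at 620 nm absorbance, and IRF activity from Lucia luciferase with QUANTI-Luc by luminescence. Each signal was expressed as fold change by dividing by the mean agonist-only control on the same plate. Two replicate plates were averaged, with errors obtained by propagation.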

[2] = tested on: RAW-Dual (murine macrophage reporter line); test: IRF reporter (Lucia luciferase) activity fold change vs agonist alone; higher = enhanced IRF activity
Procedure, shortened: as §1

[3] = tested on: RAW-Dual (murine macrophage reporter line); test: viability score (confluency relative to resting cells, overnight) (fraction); higher = more viable, active = viable (0.7 or more)
Procedure, shortened: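 Compound was added at a final 10 μM to RAW-Dual macrophages in 384-well plates and left overnight. Confluency was imaged with IncuCyte, and two masks were generated in IncuCyte software over all imaged wells. Each viability score is confluency relative to resting cells, and a compound met the cutoff only when both masks were above 70% of resting cells.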

[4] = agonist: CpG ODN 1826 0.5 ug/mL

SMILES | NF-kB reporter [1, 4] | NF-kB reporter ([1]; agonist: LPS 0.1 ug/mL) | NF-kB reporter ([1]; agonist: MPLA […]) | IRF reporter ([2]; agonist: 3'3'-cGAMP 10 ug/mL) | IRF reporter ([2]; agonist: LPS 0.1 ug/mL) | IRF reporter ([2]; agonist: MPLA […]) | viability score [3]
Ic1ccc2c3ccc(I)cc3c3[nH]c(-c4ccccc4)nc3c2c1 | 1.03 ± 0.094 | 1.07 ± 0.14 | 1.11 ± 0.042 | 0.814 ± 0.054 | 1.05 ± 0.1 | 1.31 ± 0.19 | 0.995 (active)
COc1ccccc1C(=O)Nc1ccc(-c2nc3cc(C)ccc3o2)cc1 | 0.794 ± 0.063 | 0.996 ± 0.051 | 1.12 ± 0.11 | 0.803 ± 0.039 | 1.55 ± 0.11 | 1.62 ± 0.14 | 0.975 (active)
Cc1nnc(C)n1N=Cc1ccc(Cl)c([N+](=O)[O-])c1 | 0.797 ± 0.062 | 0.874 ± 0.091 | 1.2 ± 0.1 | 0.898 ± 0.045 | 1.07 ± 0.072 | 1 ± 0.1 | 0.99 (active)
CN1CCN(C2=Nc3ccccc3Oc3ccc(Cl)cc32)CC1 [Prestw-132] | 1.08 ± 0.22 | 0.804 ± 0.09 | 0.812 ± 0.079 | 0.944 ± 0.054 | 1.08 ± 0.18 | 0.961 ± 0.18 | 1.03 (active)
CCCn1c(C(O)(c2ccccc2)c2ccccc2)nc2ccccc21 | 0.514 ± 0.034 | 1.07 ± 0.082 | 0.736 ± 0.05 | 1.3 ± 0.08 | 1.1 ± 0.086 | 1.04 ± 0.19 | 0.888 (active)
CCN(CC)CC#CCOC(=O)C(O)(c1ccccc1)C1CCCCC1 (stereo not drawn) | 0.65 ± 0.059 | 1.2 ± 0.094 | 1.18 ± 0.053 | 0.92 ± 0.062 | 1.67 ± 0.11 | 1.3 ± 0.32 | 0.293 (inactive)
c1ccc(CSc2nnc(-c3ccncc3)o2)cc1 | 1.08 ± 0.075 | 1.18 ± 0.073 | 1.44 ± 0.13 | 0.379 ± 0.017 | 0.65 ± 0.056 | 0.501 ± 0.068 | 0.988 (active)
COc1cccc(C=NNc2nnc(C)c(=O)[nH]2)c1OC | 0.888 ± 0.27 | 1.08 ± 0.094 | 0.993 ± 0.12 | 0.952 ± 0.038 | 1.09 ± 0.22 | 1.15 ± 0.29 | 1.01 (active)
Cc1cc(N2CCCCC2)nc2ccccc12 | 0.493 ± 0.041 | 0.701 ± 0.056 | 0.73 ± 0.093 | 0.982 ± 0.032 | 1.03 ± 0.098 | 1.21 ± 0.17 | 0.293 (inactive)
CCC(=O)CC(O)(c1ccccc1)C(F)(F)F (stereo not drawn) | 1.04 ± 0.099 | 0.955 ± 0.19 | 1.02 ± 0.049 | 1.01 ± 0.14 | 0.953 ± 0.061 | 1.01 ± 0.11 | 0.996 (active)
Cl.Cl.O=C(O)COCCN1CCN([C@H](c2ccccc2)c2ccc(Cl)cc2)CC1 | 1.07 ± 0.082 | 1.06 ± 0.052 | 1.01 ± 0.047 | 0.94 ± 0.057 | 0.905 ± 0.035 | 0.97 ± 0.13 | 1 (active)
Cc1cc(OC2CN(C(=O)CSCc3ccccc3)C2)cc(=O)n1C1CC1 | 1.12 ± 0.056 | 1.07 ± 0.085 | 0.994 ± 0.05 | 0.658 ± 0.034 | 0.986 ± 0.086 | 1.11 ± 0.31 | 1 (active)
COC(=O)C1C(=O)C(=CNc2ccccc2O)C(=O)CC1(C)C (stereo not drawn) | 1.66 ± 0.29 | 1.53 ± 0.13 | 2.44 ± 0.19 | 0.183 ± 0.011 | 1.19 ± 0.11 | 1.02 ± 0.14 | 0.557 (inactive)
CC1(C)Cc2ccccc2C(=C(C#N)C#N)N1 | 1.01 ± 0.08 | 0.912 ± 0.068 | 1.06 ± 0.1 | 1.03 ± 0.041 | 1.33 ± 0.2 | 1.5 ± 0.34 | 1.01 (active)

Reference: the supplement of paper PMC10646978
